Assay results taken from PubChem BioAssay.
Calls of active or inactive are those of the source.

Key:
Albumin (Bos taurus) = Albumin (Bos taurus) (UniProt P02769); assay: compounds binding labelled BSA control protein – biochemical, small-molecule microarray, Alexa647 label, 635/667 nm fluorescence, artefact control for SMM control protein annotation, profiling panel (AID 1118); details: BSA-A647 binding, fluorescence 635 nm, higher = more signal;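 further: score merges 667 nm emission intensity and signal-to-noise per printed compound spot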
[1] = probe aXIP binding to arrayed compounds – biochemical, NeuroSMM set, 635/667 nm fluorescence, primary screen (AID 1119); details: small-molecule microarray, higher = more signal, called active from +8 up or from −8 down;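 further: probe is the protein aXip251-270 applied at 1 µg/mL to compound-printed slides; binding of probe to printed compounds measured as 667 nm fluorescence plus signal to noise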
[2] = probe aNOTCH3 binding on compound microarray – biochemical, small-molecule microarray, 635/667 nm fluorescence, primary screen (AID 1120); details: higher = more signal;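 further: probe is a biotin-tagged antibody raised against NOTCH3 rather than NOTCH3 protein; score merges spot fluorescence near 667 nm with spot signal to noise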
[3] = probe aNOTCH2 binding on compound microarray – biochemical, small-molecule microarray, 635/667 nm fluorescence, primary screen (AID 1121); details: higher = more signal;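 further: score merges feature fluorescence read at 667 nm with its signal to noise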
[4] = target: Carbonic anhydrase 2 (Homo sapiens) (UniProt P00918); assay: compounds binding carbonic anhydrase 2 – biochemical, small-molecule microarray, Alexa647-labelled CAII, profiling panel (AID 1122); details: CAII-A647 binding fluorescence, higher = more signal
[5] = COS7 lysate on small-molecule microarray, probe aHis, 635 nm (AID 1123); details: COS7 cell lysate, fluorescence, higher = more signal;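 further: z-score combines 667nm fluorescence intensity with signal-to-noise per printed compound spot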
[6] = probe aLAP1 signal on lysate-treated microarray – cell lysate, small-molecule microarray, COS7 lysate, primary screen (AID 1124); details: probe aLAP1, fluorescence, higher = more signal;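 further: lysate comes from COS7 cells expressing LAP1 and is applied at 0.3 µg/mL; score merges spot fluorescence near 667 nm with signal-to-noise over triplicate slides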
Sam68 (KHDRBS1) = assay: compounds binding KHDRBS1 protein – biochemical, small-molecule microarray, 635 nm fluorescence, primary screen (AID 1125); details: higher = more signal;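 further: score merges 667 nm channel intensity with signal to noise over triplicate slides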
[7] = system: Chordin-like protein 2 (CHRDL2); assay: compounds binding chordin-like 2 – biochemical, small-molecule microarray, 635 nm fluorescence, primary screen (AID 1126); details: fluorescence 635 nm, higher = more signal;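 further: printed compound slides probed with Chrdl2 protein at 4 µg/mL for 1 h at 4 C; score merges 667 nm emission intensity with signal to noise over three replicate slides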
[8] = target: Concanavalin-A (Canavalia ensiformis) (UniProt P02866); assay: compounds binding concanavalin A lectin – biochemical, small-molecule microarray, Alexa647 label, 635 nm, artefact control for SMM control protein annotation, primary screen (AID 1127); details: ConA-A647 binding fluorescence, higher = more signal;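 further: z combines 667 nm emission intensity with signal-to-noise across three replicate slides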
[9] = compounds binding Alexa647 anti-His antibody – biochemical, small-molecule microarray, 635 nm fluorescence, artefact control for SMM control protein annotation, primary screen (AID 1128); details: higher = more signal;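 further: score merges feature fluorescence with signal-to-noise for each printed compound spot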
[10] = system: Human papillomavirus type 1a E7 protein (residues 1-88); assay: HPV1a E7 small-molecule binders, primary screen, biochemical, small-molecule microarray, residues 1-88, 635 nm (AID 1129); details: small-molecule microarray binding, fluorescence 635 nm; higher = more signal
[11] = target: Focal adhesion kinase 1 (Homo sapiens) (UniProt Q05397); assay: PTK2 protein binding on printed compound slides – biochemical, small-molecule microarray, 635/667 nm fluorescence, BSA, DTT, primary screen (AID 1130); details: 635 nm fluorescence, higher = more signal;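 further: composite of spot emission at 667 nm and signal to noise over triplicate slides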
[12] = system: Fibrinogen (Alexa647-labelled); assay: Alexa647-fibrinogen binding to printed small molecules – biochemical, small-molecule microarray, 635/667 nm fluorescence, artefact control for SMM control-protein annotation, profiling panel (AID 1131); details: fibrinogen-A647 binding fluorescence, higher = more signal;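 further: z-score merges 667 nm fluorescence with per-spot signal-to-noise over triplicate slides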
[13] = target: Follistatin (Homo sapiens) (UniProt P19883); assay: FST protein binding to printed compounds – biochemical, small-molecule microarray, 635/667 nm fluorescence, primary screen (AID 1132); details: 635 nm fluorescence, higher = more signal
[14] = target: Fibroblast growth factor 2 (Homo sapiens) (UniProt P09038); assay: basic fibroblast growth factor binding to printed compounds – biochemical, small-molecule microarray, 635/667 nm fluorescence, primary screen (AID 1133); details: FGF2, fluorescence 635/667, higher = more signal
[15] = JC-1 mitochondrial potential readout, lung cancer cells – cell-based, A549, JC-1 fluorescence, basal, 24 h, 100 nL, profiling panel (AID 1138); details: higher = more signal;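 further: A549 lung adenocarcinoma cells under basal conditions with no added stimulus; test concentration not given here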
Lefty1 = Lefty1 protein binding to printed compounds – biochemical, small-molecule microarray, 635/667 nm fluorescence, primary screen (AID 1139); details: fluorescence 635/667, higher = more signal
[16] = system: wheat germ agglutinin (Triticum aestivum), Alexa647-labelled; assay: Alexa647-WGA lectin binding to printed small molecules – biochemical, small-molecule microarray, 635/667 nm fluorescence, artefact control for SMM control-protein annotation, profiling panel (AID 1140); details: WGA-A647 binding, 635 nm fluorescence, higher = more signal;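 further: score merges 667 nm feature emission with signal to noise over triplicate slides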
[17] = target: Luciferin 4-monooxygenase (Photinus pyralis) (UniProt P08659); assay: inhibition of purified Photinus pyralis luciferase – biochemical, luminescence, purified enzyme, 2006 set, primary screen (AID 1141); details: purified firefly luciferase, SteadyGlo luminescence, 30 min; higher = more signal, called active from +8 up or from −8 down;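 further: cell-free assay with purified firefly luciferase at 100 ng per well in PBS; test concentration not given here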
Chain of Luciferin 4-monooxygenase (Photinus pyralis) (P08659 whole entry, looked up): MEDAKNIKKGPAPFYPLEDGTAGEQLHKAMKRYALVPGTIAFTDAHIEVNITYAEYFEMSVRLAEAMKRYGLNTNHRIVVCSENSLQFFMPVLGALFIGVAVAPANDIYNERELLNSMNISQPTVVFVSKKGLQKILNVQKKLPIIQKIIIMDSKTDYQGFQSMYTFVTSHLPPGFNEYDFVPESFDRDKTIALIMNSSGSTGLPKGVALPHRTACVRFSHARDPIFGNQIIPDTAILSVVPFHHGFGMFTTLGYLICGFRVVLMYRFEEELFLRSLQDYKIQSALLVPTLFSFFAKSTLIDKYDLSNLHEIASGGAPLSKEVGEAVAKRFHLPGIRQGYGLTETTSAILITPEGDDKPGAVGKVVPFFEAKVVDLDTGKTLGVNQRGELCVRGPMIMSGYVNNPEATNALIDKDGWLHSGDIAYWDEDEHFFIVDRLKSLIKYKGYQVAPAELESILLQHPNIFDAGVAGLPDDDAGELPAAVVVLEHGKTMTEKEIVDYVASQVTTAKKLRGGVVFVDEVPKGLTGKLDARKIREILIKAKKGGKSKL

Chain of Concanavalin-A (Canavalia ensiformis) (P02866 whole entry, looked up): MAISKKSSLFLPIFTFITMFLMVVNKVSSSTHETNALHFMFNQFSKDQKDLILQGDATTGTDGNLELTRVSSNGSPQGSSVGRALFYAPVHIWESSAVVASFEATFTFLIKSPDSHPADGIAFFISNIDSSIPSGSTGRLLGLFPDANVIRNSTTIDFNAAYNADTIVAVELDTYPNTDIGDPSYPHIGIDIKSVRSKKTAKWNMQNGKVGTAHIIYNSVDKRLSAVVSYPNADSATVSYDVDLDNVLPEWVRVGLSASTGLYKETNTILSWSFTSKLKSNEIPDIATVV
Chain of Focal adhesion kinase 1 (Homo sapiens) (Q05397 whole entry, looked up): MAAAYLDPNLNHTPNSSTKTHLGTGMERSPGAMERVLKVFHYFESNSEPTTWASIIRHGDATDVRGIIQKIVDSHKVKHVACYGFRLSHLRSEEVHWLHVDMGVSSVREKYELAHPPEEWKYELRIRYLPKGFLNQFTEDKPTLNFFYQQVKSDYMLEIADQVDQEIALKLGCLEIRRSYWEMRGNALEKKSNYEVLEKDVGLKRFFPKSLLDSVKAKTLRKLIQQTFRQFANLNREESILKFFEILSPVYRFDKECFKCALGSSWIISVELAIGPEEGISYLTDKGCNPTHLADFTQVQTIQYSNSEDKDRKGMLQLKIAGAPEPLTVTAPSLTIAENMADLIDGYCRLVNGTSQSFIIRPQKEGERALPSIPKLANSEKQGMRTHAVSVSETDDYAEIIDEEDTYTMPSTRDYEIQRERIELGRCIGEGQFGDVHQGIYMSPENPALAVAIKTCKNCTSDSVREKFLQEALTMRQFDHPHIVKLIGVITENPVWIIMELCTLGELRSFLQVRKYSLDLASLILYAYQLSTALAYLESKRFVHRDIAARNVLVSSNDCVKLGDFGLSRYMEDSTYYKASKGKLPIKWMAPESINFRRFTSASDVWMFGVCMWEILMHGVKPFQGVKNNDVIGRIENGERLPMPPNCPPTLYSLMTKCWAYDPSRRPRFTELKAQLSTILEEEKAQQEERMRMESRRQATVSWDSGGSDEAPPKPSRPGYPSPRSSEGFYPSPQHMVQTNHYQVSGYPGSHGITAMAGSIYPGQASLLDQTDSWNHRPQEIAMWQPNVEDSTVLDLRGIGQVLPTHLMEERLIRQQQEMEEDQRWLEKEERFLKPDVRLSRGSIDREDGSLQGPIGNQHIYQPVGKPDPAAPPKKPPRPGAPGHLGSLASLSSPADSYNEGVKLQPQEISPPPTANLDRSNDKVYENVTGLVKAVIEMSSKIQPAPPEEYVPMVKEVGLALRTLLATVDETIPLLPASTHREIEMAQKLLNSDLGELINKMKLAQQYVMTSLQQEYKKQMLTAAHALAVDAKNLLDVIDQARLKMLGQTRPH
Chain of Fibroblast growth factor 2 (Homo sapiens) (P09038 whole entry, looked up): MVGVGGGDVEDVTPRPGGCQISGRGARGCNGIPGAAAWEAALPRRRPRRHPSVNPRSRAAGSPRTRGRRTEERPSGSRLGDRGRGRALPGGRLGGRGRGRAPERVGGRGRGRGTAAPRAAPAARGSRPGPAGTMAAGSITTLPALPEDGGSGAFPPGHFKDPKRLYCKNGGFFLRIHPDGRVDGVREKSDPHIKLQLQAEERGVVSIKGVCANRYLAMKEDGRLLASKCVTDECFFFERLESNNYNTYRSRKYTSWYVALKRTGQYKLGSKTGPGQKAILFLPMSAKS
Chain of Follistatin (Homo sapiens) (P19883 whole entry, looked up): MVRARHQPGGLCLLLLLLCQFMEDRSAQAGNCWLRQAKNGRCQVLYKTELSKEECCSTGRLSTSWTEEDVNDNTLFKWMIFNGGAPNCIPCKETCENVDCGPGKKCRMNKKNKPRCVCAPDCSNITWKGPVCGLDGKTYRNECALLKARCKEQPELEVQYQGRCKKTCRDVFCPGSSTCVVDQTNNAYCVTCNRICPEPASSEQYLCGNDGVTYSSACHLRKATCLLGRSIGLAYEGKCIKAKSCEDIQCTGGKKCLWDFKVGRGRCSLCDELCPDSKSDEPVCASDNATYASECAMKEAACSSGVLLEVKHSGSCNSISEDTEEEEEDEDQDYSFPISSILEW
Chain of Albumin (Bos taurus) (P02769 whole entry, looked up): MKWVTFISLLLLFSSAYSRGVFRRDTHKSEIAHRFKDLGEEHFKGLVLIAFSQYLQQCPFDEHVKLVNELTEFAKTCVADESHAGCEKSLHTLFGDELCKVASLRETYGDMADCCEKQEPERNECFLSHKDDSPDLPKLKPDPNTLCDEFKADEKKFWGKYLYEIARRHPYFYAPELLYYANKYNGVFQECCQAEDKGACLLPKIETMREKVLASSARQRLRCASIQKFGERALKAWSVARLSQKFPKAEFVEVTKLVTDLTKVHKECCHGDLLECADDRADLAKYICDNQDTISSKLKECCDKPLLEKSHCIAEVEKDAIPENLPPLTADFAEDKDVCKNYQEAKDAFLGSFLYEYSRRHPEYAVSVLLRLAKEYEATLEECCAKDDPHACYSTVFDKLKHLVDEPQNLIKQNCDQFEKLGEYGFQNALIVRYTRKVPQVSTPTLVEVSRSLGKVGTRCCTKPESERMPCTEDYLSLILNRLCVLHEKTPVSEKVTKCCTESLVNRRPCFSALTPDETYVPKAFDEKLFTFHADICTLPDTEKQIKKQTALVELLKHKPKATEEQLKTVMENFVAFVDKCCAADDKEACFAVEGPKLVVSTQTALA

Structure (SMILES)	composite z-score (Albumin (Bos taurus))	composite Z-score [1]	composite z-score [2]	composite z-score [3]	composite z-score [4]	composite z-score [5]	composite z-score [6]	composite z-score (Sam68 (KHDRBS1))	composite z-score [7]	composite z-score [8]	composite z-score [9]	composite z-score [10]	composite z-score [11]	composite z-score [12]	composite z-score [13]	composite z-score [14]	z-score [15]	composite z-score (Lefty1)	composite z-score [16]	z-score [17]
O=C(CS)NCCCCCCNC(=O)[C@@H]1C[C@@H]2C(=O)N[C@@H](Cc3ccccc3)C(=O)N2[C@@H]1c1ccc(O)cc1	-0.318	1.1 (inactive)	-0.128	-0.168	0.636	2.87	1.47	1.28	0.976	0.938	2.75	1.24	0.874	0.255	1.38	1.73	-1.39	1.48	0.072	-0.663 (inactive)
C[C@H]1C2[C@H](Cc3ccccc3)NC(=O)[C@]23C(=O)N[C@H](Cc2ccccc2)C(=O)N[C@@H](Cc2ccccc2)C(=O)NC/C=C\C/C=C/C3[C@@H]2O[C@]12C (stereo not given in full)	0.992	0.448 (inactive)	0.36	-0.0942	0.742	0.0046	0.0901	-0.221	0.371	-1.08	0.133	-0.318	0.838	-1.84	0.162	0.0748	0.298	-0.0066	-0.125	-1.06 (inactive)
CN1C(=O)C2C=CC(C(O)c3ccc(N(C)C)cc3)N(Nc3ccc([N+](=O)[O-])cc3[N+](=O)[O-])C2C1=O (stereo not given)	0.944	-0.399 (inactive)	0.586	0.0683	0.729	2.72	1.4	1.21	0.556	0.884	1.54	1.23	0.171	1.01	1.26	-0.0151	0.469	-0.375	1.24	-1.2 (inactive)
[N-]=[N+]=NCc1ccccc1C[C@@]1(C(=O)N2CCOCC2)N=C(c2ccc(OCCCO)cc2)O[C@@H]1c1ccccc1N=[N+]=[N-]	1.02	-0.188 (inactive)	0.402	0.0753	0.771	2.48	0.358	1.3	-1.07	1.18	1.8	1.22	0.662	0.9	1.12	0.267	1.4	-0.123	1.37	-8.34 (active)
C=C(CCCC)C(=O)CC[C@@H](OC(C)=O)c1ccccc1OCCO	-0.993	2.25 (inactive)	-0.13	-0.117	0.638	-0.429	1.23	-0.665	-0.646	-1.43	-0.848	-0.806	-0.523	-1.75	-0.245	-0.508	0.846	-0.0521	-0.788	-1.33 (inactive)
CO[C@H]1COC(=O)CC=C[C@H](C)COC(=O)[C@@H](OCc2ccccc2)C=C[C@@H]1C	-0.877	2.71 (inactive)	-0.308	-0.14	-0.394	-0.234	0.0842	0.379	1.51	-0.602	0.507	-0.67	-0.3	-0.418	1.56	1.83	0.33	1.69	-0.726	-0.275 (inactive)
C=CC[C@]1(C(=O)OC)N=C(c2ccc(OCCCO)cc2)O[C@H]1c1ccccc1CN=[N+]=[N-]	-0.573	3.17 (inactive)	-0.0598	0.122	0.206	2.41	-0.0978	-1.11	-0.45	-1.06	1.39	0.731	0.5	-0.268	0.286	0.172	1.22	-0.525	0.605	-4.54 (inactive)
C=CCNC(=O)[C@H]1[C@@H]2C(=O)O[C@@H](c3ccccc3)[C@@H](c3ccccc3)N2[C@@H](c2ccccc2OCCO)[C@]12C(=O)N(C(=O)OCCOC)c1ccc(C#CCC(C(=O)OC)C(=O)OC)cc12	0.255	1.06 (inactive)	-0.0448	-0.0829	0.634	2.13	0.689	1.3	-0.052	1.12	2.1	1.2	0.751	0.709	1.24	1.06	-1.18	0.779	1.08	-0.509 (inactive)
O=C1O[C@H](c2ccccc2)[C@H](c2ccccc2)N2[C@H]1[C@@H](C(=O)NC[C@H](O)c1ccccc1)[C@]1(C(=O)Nc3ccc(C#CC4(O)CCCCCC4)cc31)[C@H]2c1ccc(OCCO)cc1	0.579	0.248 (inactive)	0.108	-0.109	0.603	1.92	-0.0049	1.31	0.088	1.16	2.52	1.2	0.285	0.641	1.06	1.04	-1.2	-0.0254	0.959	-1.23 (inactive)
CO[C@H]1O[C@H](CO)[C@@H](OC(=O)Nc2ccc3c(c2)OCO3)[C@H](OC(=O)Nc2ccccc2)[C@@H]1OC(=O)Nc1ccccc1	0.792	0.0474 (inactive)	-0.004	-0.0952	0.743	3	0.982	1.29	-0.0509	1.09	1.79	1.22	1.02	0.968	1.41	1.83	0.187	0.823	0.497	-0.899 (inactive)
COc1ccc([Si](C)(C)[C@H]2[C@H](CCO)O[C@@]3(C(=O)N(Cc4ccccc4)c4ccc(N5C(=O)c6cccc7cccc5c67)cc43)[C@@H]2C)cc1	0.151	-0.229 (inactive)	-0.18	-0.155	0.286	0.0609	1.06	0.143	-0.966	0.386	1.38	-0.333	0.209	-0.603	-0.357	-0.751	2.33	-0.297	0.641	-1.84 (inactive)
